From PubChem BioAssay (NCATS) come the findings set out here.

SMILES strings stand for the structures. “And” between values parts separate entries of the source, which are not always exact repeats. Identical values can stand only once. Results filed as inconclusive are left out. The source made the active and inactive calls. Unless noted, calls come from the whole dose curve; as a rule, active = well fitted curve in the direction sought with a large enough effect; inconclusive = small, poorly fitted or top-dose-only effect, or another doubt; inactive = no such curve, though single readings can be large; an effect the other way counts as inactive or inconclusive. Where a SMILES comes first, the peptide text is derived from it. The star is where a group is joined. PhAc = O=C(Cc1ccccc1)*
% is set by controls: 0 for no effect and ±100 for the full control effect; potency is the fitted concentration of half-maximal effect.

The target of the first experiment is Cytochrome P450 2C9 (Homo sapiens) (UniProt P11712). Put plainly: Cytochrome P450 family 2 subfamily C member 9 (CYP2C9) small molecule antagonists: luciferase biochemical (cell-free) qHTS assay (AID 1645842; active = well fitted curve in the direction sought with a large enough effect in the repeat runs; an effect the other way counts as inactive or inconclusive; note: nearly all actives have a fitted effect of over 55% in size). The note with it: P450-Glo CYP2C9 enzyme assay, luciferin luminescence; series mostly up to 57.4 µM; activity change, negative = inhibition: at the top concentration. The method, boiled down: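 Luminescence, after 20 min with luciferin detection reagent, reflected CYP2C9 turnover during a 1 h NADPH-driven reaction at 37C. Enzyme-substrate mix contained 0.4% bovine serum albumin and was preincubated with compound 10 min at room temperature.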
Sequence of Cytochrome P450 2C9 (Homo sapiens) (P11712 whole entry, looked up): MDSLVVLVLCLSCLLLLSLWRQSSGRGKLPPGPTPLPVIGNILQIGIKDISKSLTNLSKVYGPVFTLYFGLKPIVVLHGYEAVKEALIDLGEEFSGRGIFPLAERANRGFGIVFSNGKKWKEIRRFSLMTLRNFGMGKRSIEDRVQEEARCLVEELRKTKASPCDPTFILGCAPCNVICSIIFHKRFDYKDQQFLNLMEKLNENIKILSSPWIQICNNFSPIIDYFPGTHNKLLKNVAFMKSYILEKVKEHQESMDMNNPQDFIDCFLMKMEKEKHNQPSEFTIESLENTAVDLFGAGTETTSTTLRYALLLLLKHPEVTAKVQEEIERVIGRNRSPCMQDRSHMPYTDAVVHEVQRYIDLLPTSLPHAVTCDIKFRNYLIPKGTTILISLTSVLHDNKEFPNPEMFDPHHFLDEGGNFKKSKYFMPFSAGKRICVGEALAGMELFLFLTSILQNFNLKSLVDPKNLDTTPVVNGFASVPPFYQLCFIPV
`COC(=O)Cn1nc(-c2cccc(OC)c2)c2ccccc21`: the Potency was 13.5 µM (active).

In the case of `Cc1cc(C(=O)N2Cc3cnn(C)c3Nc3ccccc32)ccc1CNC(=O)N1CCN(Cc2cc(O)cc(O)c2)CC1`, the Potency is 2.39 µM (active).

With `COc1cccc(CNc2ccc(S(=O)(=O)Nc3nc4ccccc4s3)cc2)c1O`, the Potency was 6.74 µM (active).

`COc1cccc(C(=O)NCCNc2nc3cc(C)cc(C)c3cc2C#N)c1`: the Potency was 1.69 µM (active).

Consider `CC[C@@H](Nc1c(Nc2cccc(C(=O)N(C)C)c2O)c(=O)c1=O)c1ccc(C)o1`, for which the Potency was 2.39 µM (active).

Regarding `O=C(c1c2ccccc2cc2ccccc12)N1CCC(N2CCC[C@@H](C(=O)N3CCOCC3)C2)CC1`, the “activity change, negative = inhibition” value is -1.41% (inactive).

`CC(CNS(=O)(=O)C(C)C)c1ccc(-c2ccc(C#N)cc2)cc1` (configuration not stated): the “activity change, negative = inhibition” value is -0.369% (inactive).

As to `Cc1nnc(-c2sc(NC(=O)[C@H](C(C)C)n3c(=O)[nH]c4ccccc4c3=O)nc2C)o1`, the Potency is 9.52 µM (active).

For the compound `Cc1ccc(-c2c(-c3nn(C)c4ncnc(N5CCC(N6CCCCC6)C5)c34)cnn2C)cc1` (configuration not stated), the Potency was 19 µM (active).

`CCCCC(=O)N1c2ccccc2NC2=C(C(=O)CCC2)C1c1ccccc1Cl` (configuration not stated): the Potency is 12 µM (active).

Turning to `COc1ccc(NC(=O)c2ccc(-c3ccc(C(N)=O)cc3C)cc2)cc1N1CCN(C)CC1`, the “activity change, negative = inhibition” value is 0.145% (inactive).

As to `CC1(C)CC=C(c2cnc3ccccc3c2)c2cc(C(=O)Nc3ccc(C(=O)O)cc3)ccc21`, the Potency was 21.3 µM (active).

As for `CC(C)(C)NS(=O)(=O)c1ccc(-c2ccc3[nH]nc(N)c3c2)cc1`, the Potency was 13.5 µM (active).

Turning to `CC[C@H](NC(=O)c1c(O)c(-c2ccccc2)nc2ccccc12)c1ccccc1`, the Potency was 16.9 µM (active).

Turning to `O=C(Nc1cc(-c2ccccc2)nn1-c1ccccc1F)c1ccc([N+](=O)[O-])cc1`, the Potency was 6.74 µM (active).

As for `CCNC(=O)C1CC(F)(c2ccc(CN3CCCC3)c(F)c2)C1` (configuration not stated), the “activity change, negative = inhibition” value is 0.189% (inactive).

With `COc1cnc(-c2ccc(Cn3c(CC(C)(C)C(=O)O)c(SC(C)(C)C)c4cc(OC[C@@H]5Cc6ccccc6N5C(C)=O)ccc43)cc2)nc1`, the Potency was 12 µM (active).

Take `CN1C(=O)N(c2cc(Cl)cc(Cl)c2)C(=O)[C@@]1(C)Cc1ccc(Br)cc1`: the Potency was 3.38 µM (active).

For the compound `O=C(NC1Cc2ccccc2N(C[C@@H](O)CO)C1=O)c1cc2cc(Cl)sc2[nH]1` (some centres not stated), the Potency is 21.3 µM (active).

`Cc1cn(-c2cc(NC(=O)c3ccc(C)c(Nc4nccc(-c5cnccn5)n4)c3)cc(C(F)(F)F)c2)cn1`: the Potency was 1.51 µM (active).

Test system in another experiment: not listed separately
Put plainly: Primary qHTS for inhibitors of nuclear receptor binding SET domain protein 2 (NSD2) in an isogenic RCH-ACV NSD2 p.E1099K mutant (9B) (AID 1645876). Note: nearly all actives have a fitted effect of over 70% in size. The note with it: RCH-ACV (leukaemia line) NSD2 E1099K (9B) viability, CellTiter-Glo, 72 h; series mostly up to 44.9 µM; activity change, negative = viability loss: at the top concentration.
On to `COC(=O)Cn1nc(-c2cccc(OC)c2)c2ccccc21`, for which the “activity change, negative = viability loss” value is -4.4% (inactive).

With `COc1cc(Nc2nc3c(s2)CCCC3c2ccccc2)ccc1-n1cnc(C)c1` (configuration not stated), the activity change, negative = viability loss is -1.48% [at 9.23 µM] (inactive).

With `Cc1cc(C(=O)N2Cc3cnn(C)c3Nc3ccccc32)ccc1CNC(=O)N1CCN(Cc2cc(O)cc(O)c2)CC1`, the result was inactive.

Turning to `COc1cccc(CNc2ccc(S(=O)(=O)Nc3nc4ccccc4s3)cc2)c1O`, the “activity change, negative = viability loss” value is -20.9% (inactive).

Take `O=C(O)Cn1nnc(-c2ccc(CN(CCCCOc3ccc(CN4CCCC4)cc3)CCc3ccccc3)cc2)n1`: the “activity change, negative = viability loss” value was -5.59% (inactive).

Regarding `CC[C@@H](Nc1c(Nc2cccc(C(=O)N(C)C)c2O)c(=O)c1=O)c1ccc(C)o1`, the “activity change, negative = viability loss” value was -25.6% (inactive).

Regarding `O=C(c1c2ccccc2cc2ccccc12)N1CCC(N2CCC[C@@H](C(=O)N3CCOCC3)C2)CC1`, the “activity change, negative = viability loss” value is -8.18% (inactive).

Regarding `Cc1ncc(NC(=O)c2ccc(CN3CCN(C)CC3)c(C(F)(F)F)c2)cc1Nc1nccc(-c2cccnc2)n1`, the Potency was 7.28 µM (active) and 5.9 µM (active).

Take `FC(F)(F)Oc1ccc(-c2ccc3nnc(C(F)(F)F)n3c2)cc1`: the “activity change, negative = viability loss” value is -7.76% (inactive).

`Cc1nnc(-c2sc(NC(=O)[C@H](C(C)C)n3c(=O)[nH]c4ccccc4c3=O)nc2C)o1`: the “activity change, negative = viability loss” value is -12.1% (inactive).

With `FC(F)(F)c1nnc2c(Sc3ccccc3)nc3ccc(Cl)cc3n12`, the Potency is 4.09 µM (active).

`Cc1ccc(-c2c(-c3nn(C)c4ncnc(N5CCC(N6CCCCC6)C5)c34)cnn2C)cc1` (configuration not stated): the “activity change, negative = viability loss” value was -4.32% (inactive).

For `COc1ccnc2[nH]cc(C(=O)C(=O)N3CCN(C(=O)c4ccccc4)CC3C)c12` (configuration not stated), the “activity change, negative = viability loss” value was -16.7% (inactive).

For `O=C(Nc1ccc(N2CCC(C(=O)N3CCOCC3)CC2)cc1)c1cnc(Oc2ccccc2)nc1`, the call was inactive.

Turning to `Cc1occc1C(=O)n1ccnc1`, the “activity change, negative = viability loss” value is -19.7% (inactive).

On to `CCOC(=O)CNC(=O)[C@@H]1CCCN1C(=O)Cc1ccccc1` (PhAc-Pro-Gly-OEt), for which the “activity change, negative = viability loss” value was 2.2% (inactive).

Regarding `COc1ccc(N2CCN(CCCNC(=O)Cn3c(=O)c4cccn4c4c(C)ccnc43)CC2)cc1`, the “activity change, negative = viability loss” value was -3.29% (inactive).

On to `CC[C@H](NC(=O)c1c(O)c(-c2ccccc2)nc2ccccc12)c1ccccc1`, for which the “activity change, negative = viability loss” value was -20.7% (inactive).

For `O=C(CCCCC1CCCCC1)N1CCC(c2cnc[nH]2)CC1`, the Potency was 23 µM (active).

As to `Fc1ccc(-c2c3cccc(C(F)(F)F)c3nn2Cc2ccc(F)cc2Cl)cc1`, the “activity change, negative = viability loss” value was 2.94% (inactive).

Regarding `COc1cnc(-n2cnc(C)n2)c2[nH]cc(C(=O)C(=O)N3CCN(C(=O)c4ccccc4)CC3)c12`, the compound was called inactive.

On to `NC(N)=NCCC[C@H](NC(=O)c1sccc1NS(=O)(=O)c1cccc2nsnc12)C(=O)O`, for which the call was inactive.

As for `CCNC(=O)C1CC(F)(c2ccc(CN3CCCC3)c(F)c2)C1` (configuration not stated), the call was inactive.

`Cc1cc(OCCN2CCOCC2)nn1-c1ccc2ccccc2c1`: the “activity change, negative = viability loss” value was -25.3% (inactive).

For `CCc1nn(CCO)c(CC)c1Oc1cc(C#N)cc(C#N)c1`, the “activity change, negative = viability loss” value is -3.22% (inactive).

Consider `Cc1cn(-c2cc(NC(=O)c3ccc(C)c(Nc4nccc(-c5cnccn5)n4)c3)cc(C(F)(F)F)c2)cn1`, for which the “activity change, negative = viability loss” value is 3.91% (inactive).

Regarding `CC(C)c1c(NC(=O)Nc2ccc(Cl)cc2)c(=O)n(-c2ccccc2)n1C`, the “activity change, negative = viability loss” value was -12% (inactive).
